CYP2C19 act: increases human CYP2C19 enzyme activity | 96,000 tested, under 10 active | recombinant CYP2C19, luciferin-H EGE luminescence; stronger effect = higher value; 0 = fully inhibited enzyme, 1 = untreated enzyme | AID 1025 | P33261 | activation factor at 5 µM;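 active = activation factor of at least 2 at 5 µM in the primary screen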;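 also: 0 = wells with 2.5 mM tranylcypromine and 1 = vehicle-only wells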
Target sequence (P33261 whole entry, looked up): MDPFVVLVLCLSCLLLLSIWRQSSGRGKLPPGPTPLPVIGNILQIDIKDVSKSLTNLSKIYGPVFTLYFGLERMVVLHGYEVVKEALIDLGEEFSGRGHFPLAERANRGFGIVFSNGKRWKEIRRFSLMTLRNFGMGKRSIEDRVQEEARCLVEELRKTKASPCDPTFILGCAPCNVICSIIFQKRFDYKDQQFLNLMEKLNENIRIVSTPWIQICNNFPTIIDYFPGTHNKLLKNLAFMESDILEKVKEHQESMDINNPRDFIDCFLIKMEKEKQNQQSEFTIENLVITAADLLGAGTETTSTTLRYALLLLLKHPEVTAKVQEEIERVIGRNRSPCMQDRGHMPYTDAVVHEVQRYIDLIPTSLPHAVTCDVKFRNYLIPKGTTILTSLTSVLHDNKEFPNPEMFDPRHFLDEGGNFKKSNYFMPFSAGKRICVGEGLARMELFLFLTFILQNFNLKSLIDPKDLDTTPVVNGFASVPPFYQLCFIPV
CYP2C9 inhib: inhibitors of human CYP2C9; inhibition, % at 5 µM; AID 777; actives 20% (n = 96,000); CYP2C9 Supersomes, luciferin-H conversion, luminescence;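 active = blocking of liver enzyme CYP2C9 beyond about 50% at 5 µM, limit read from the data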
PostGolgi ctrl: yeast control strain growth, post-Golgi counter-screen. inhibition, % at 10 µM. AID 738. actives 5% (n = 98,000). efflux-deficient yeast background strain, growth absorbance A615, 16 h
CYP2C9 activ: activators of human CYP2C9; activation factor at 5 µM; P11712; AID 1024; actives 1.4% (n = 96,000); recombinant CYP2C9, luciferin-H conversion, luminescence; stronger effect = higher value; factor 1 = untreated enzyme, 0 = blocked;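 active = activation factor of 2 or more for CYP2C9 at a 5 µM dose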;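 also: 0 = sulfaphenazole-blocked wells and 1 = vehicle-only wells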
CYP2C19 inh: human CYP2C19 inhibition; CYP2C19 Supersomes, luciferin-H EGE luminescence, 30 min; inhibition, % at 5 µM; actives 21% (n = 96,000); AID 778;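 active = CYP2C19 inhibition above a set limit at 5 µM in the primary screen, cut at about 50% in these data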;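 also: plate controls were negative control wells for no effect and 2.5 mM tranylcypromine positive control for full effect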
PostGolgi yeast: growth inhibition of a yeast mutant, post-Golgi transport screen | post-Golgi transport phenotypic cell assay | inhibition, % at 10 µM | actives 0.9% (n = 98,000) | AID 739;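 also: yeast cells grown in 1536-well plates; yeast grown about 18 h at 30C before absorbance read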
* = called active by the depositor; . = no result given. The list is not random: actives were taken first. Their share in the collection is about 32%. Rule as the data show it, unless noted: active = inhibition above about 30%; inactive = the rest.

SMILES | CYP2C19 act | CYP2C9 inhib | PostGolgi ctrl | CYP2C9 activ | CYP2C19 inh | PostGolgi yeast
C=CCn1c(=O)c2ccccc2n2c(SCC(=O)c3ccccc3)nnc12 | 0.2 | 71* | 5 | 0.3 | 82* | -7
Nc1ccc2c(c1)C(=O)C(=O)c1ccccc1-2 | 0 | 87* | 14 | 0.1 | 98* | 14
CCC(=O)c1cccc2c1N=CC1=C(CC(C)(C)CC1=O)N2 | 0.7 | 55* | 12 | 0.5 | 27 | -3
O=C1C2CCCN2C(c2ccccc2F)N1c1cccc(Cl)c1 (centres undefined) | 0.5 | 43 | 1 | 0.6 | 48 | -14
Cc1cc(NC(=O)CN2CC(C)OC(C)C2)n(-c2nc3ccccc3s2)n1 (centres undefined) | 0.4 | 56* | 14 | 0.4 | 57* | 2
Cn1nnnc1SCC(=O)Nc1ccccc1C(=O)NCc1ccccc1 | 1.2 | 7 | -10 | 0.9 | -17 | -2
Cc1ccc(-n2c(SCc3cn4ccsc4n3)nc3ccccc3c2=O)cc1 | 0.8 | 33 | 22 | 0.7 | 19 | 3
O=C(c1cnccn1)N(c1ccccc1)C1(C(=O)NC2CCCCC2)CCCCC1 | 1.1 | -6 | 33* | 1.1 | -10 | 0
O=C(c1ccc(C(=O)N2CCCc3ccccc32)nc1)N1CCCc2ccccc21 | 0.9 | 11 | . | 0.9 | 12 | .
O=C(Cn1nc(-c2ccc(Cl)cc2)ccc1=O)NCc1ccc2c(c1)OCO2 | 0.5 | 77* | -3 | 0.2 | 52* | 15
Cc1cc(C(=O)N2CCN(C(c3ccccc3)c3ccccc3)CC2)no1 | 0.6 | 35 | 12 | 0.7 | 42 | 7
COc1cc(/C=N/n2cnnc2)ccc1OCCSc1ccc(C)cc1 | 0.2 | 54* | 14 | 0.5 | 80* | -7
Cc1ccc(C)c(S(=O)(=O)Nc2ccccc2C(=O)Nc2ccccc2N2CCOCC2)c1 | 0.1 | 97* | 14 | 0 | 94* | 9
O=C1OCCC1Sc1nnc(-c2ccc(Br)cc2)o1 (centres undefined) | 0.4 | 5 | 4 | 1 | 62* | -15
CCn1c(SCC(=O)NCc2cccs2)nc2c1c(=O)n(C)c(=O)n2C | 1 | 0 | 0 | 1 | 4 | -1
O=C(COc1ccccc1)Nc1ccc(S(=O)(=O)NCc2ccco2)cc1 | 0.8 | 51* | 3 | 0.5 | 17 | 2
CN(C)CCCNCCNC(=O)/C=N\O | 0.9 | 8 | -3 | 0.9 | 5 | -3
Cc1ccc(C(C(=O)NC2CCCC2)N(Cc2cccs2)C(=O)CNC(=O)c2cccs2)o1 (centres undefined) | 0.6 | 47 | 9 | 0.5 | 42 | -4
CCCCn1cnc2sc3c(c2c1=N)CCCC3 | 0.4 | -1 | 13 | 1 | 60* | 0
COc1ccc(CCNC(=O)COC(=O)c2ccco2)cc1OC | 1 | -10 | 2 | 1.1 | -1 | 5
CC(C)N=C(NC#N)SCc1ccccc1F | 0.2 | 49 | -6 | 0.5 | 85* | 5
N#Cc1nc(COc2ccc(F)cc2)oc1N1CCC(Cc2ccccc2)CC1 | 0.8 | 70* | 4 | 0.3 | 16 | 1
CCC(Sc1ncccc1C(=O)OC(C)C)C(=O)NCc1ccco1 (centres undefined) | 0.5 | 50 | -2 | 0.5 | 55* | -4
CCCCNC(=O)Nc1cc(C)on1 | 1.1 | 0 | 9 | 1 | -7 | 0
Cc1ccc(C(c2nnnn2C(C)(C)C)N(Cc2ccco2)Cc2cccs2)cc1 (centres undefined) | 0.8 | 76* | 8 | 0.2 | 24 | 11
SMILES | CYP2C19 act | CYP2C9 inhib | PostGolgi ctrl | CYP2C9 activ | CYP2C19 inh | PostGolgi yeast
Cc1nc(C(F)(F)F)c(C(=O)NC(=O)Nc2ccccc2)s1 | 0.8 | 18 | 3 | 0.8 | 21 | 5
O=C(Nc1cccc(F)c1)c1cccnc1N1CCOCC1 | 0.6 | 11 | -4 | 0.9 | 36 | -2
CCCOc1nc2c(c(=O)n(C)c(=O)n2C)n1CC | 0.9 | -3 | . | 1 | 8 | .
CC1CCCN(S(=O)(=O)Cc2ccc(Cl)cc2)C1 (centres undefined) | 0 | -1 | 1 | 1 | 97* | 1
CNCc1cc2ccc(C)cc2[nH]c1=O | 1 | 8 | 4 | 0.9 | -4 | -1
COc1cccc(C(=O)Nc2ncc3c(n2)CC(C)(C)CC3=O)c1 | 1 | 8 | -1 | 0.9 | 3 | -4
Cc1ccc(-c2n[nH]c(=S)n2/N=C/C=C\c2ccccc2[N+](=O)[O-])cc1 | 0.7 | 45 | 2 | 0.6 | 28 | -1

High-throughput results: PubChem BioAssay, several laboratories
